# Assay results taken from PubChem BioAssay AID602474 (National Center for Advancing Translational Sciences (NCATS), 2012).
# Records with an inconclusive call do not appear. A number with no mark means an inactive call. The source made the active and inactive calls. The call rests on the fitted dose curve; in most records, active means well fitted inhibition curve with a large enough effect; inconclusive means small, poorly fitted or top-dose-only effect; inactive means no such curve, though single readings can be large or run the other way.
# Target: Luciferin 4-monooxygenase (Photinus pyralis) (UniProt P08659)
# Experiment: FLuc inhibitory activity for the follow-up compounds in a biochemical assay with a commercial detection reagent - BriteliteTM Plus (PerkinElmer)
# Conditions: purified FLuc, Britelite Plus luminescence; series mostly up to 38.3 µM; activity change, negative = inhibition: at the top concentration
# Description: NCGC Assay Overview: Firefly (Photinus pyralis) luciferase is one of the most commonly used transcriptional reporters. It is considered one of the more dynamically responsive reporters - that is, responsive to changes in reporter transcription - as it requires no post-translational modifications and is enzymatically active directly after protein synthesis (Wood, 1998). With no endogenous expression in mammalian cells and without the requirement of external excitation, it offers very little background signal, thus generally providing excellent signal to background for most assays. Previous profiling work to determine the prevalence of compounds that affect FLuc enzymatic activity (PubChem AID 411) identified that ~3% of the MLSMR library (then at ~72K) inhibited FLuc (Auld et al., 2008). […] Of the compounds identified in this profile that inhibited FLuc, 151 compounds were selected for further analysis, in an effort to better understand their mode of inhibiting FLuc. The assay described here was to determine the activity of the compounds in a FLuc assay that used a commercial formulation of detection reagent (BriteliteTM Plus; PerkinElmer).
# NCGC Assay Protocol Summary: Reagents: Britelite Plus detection reagent; 50mM Tris acetate, pH 7.5; 10nM P. pyralis luciferase (Sigma #L9506) Control compounds used were two known firefly luciferase inhibitors (3-(5-(3-chlorophenyl)-1,2,4-oxadiazol-3-yl)benzoic acid and 5-(2-fluorophenyl)-3-phenyl-1,2,4-oxadiazole), and DMSO. Assay Summary: Three microliters of buffer containing firefly luciferase (final concentrations: 50mM Tris acetate, 10nM P. pyralis luciferase) are dispensed into each well of a Greiner white, solid-bottom 1536-well format plate using a flying reagent dispenser (FRD). These assay plates were then treated with 23nL of compound or DMSO using a Kalypsys pin tool, which allows for delivery of a 12-point intraplate titration of each compound to the assay plate (quantitative HTS), with final compound concentrations ranging from approximately ~38uM to 0.2nM. Three microliters of 2X Britelite Plus detection reagent was then delivered by FRD to each well. Luciferase activity was then measured using a ViewLux CCD imager (PerkinElmer), with an average exposure time of 2-30 seconds (2X binning, medium/high gain).
# Chain of Luciferin 4-monooxygenase (Photinus pyralis) (P08659 whole entry, looked up): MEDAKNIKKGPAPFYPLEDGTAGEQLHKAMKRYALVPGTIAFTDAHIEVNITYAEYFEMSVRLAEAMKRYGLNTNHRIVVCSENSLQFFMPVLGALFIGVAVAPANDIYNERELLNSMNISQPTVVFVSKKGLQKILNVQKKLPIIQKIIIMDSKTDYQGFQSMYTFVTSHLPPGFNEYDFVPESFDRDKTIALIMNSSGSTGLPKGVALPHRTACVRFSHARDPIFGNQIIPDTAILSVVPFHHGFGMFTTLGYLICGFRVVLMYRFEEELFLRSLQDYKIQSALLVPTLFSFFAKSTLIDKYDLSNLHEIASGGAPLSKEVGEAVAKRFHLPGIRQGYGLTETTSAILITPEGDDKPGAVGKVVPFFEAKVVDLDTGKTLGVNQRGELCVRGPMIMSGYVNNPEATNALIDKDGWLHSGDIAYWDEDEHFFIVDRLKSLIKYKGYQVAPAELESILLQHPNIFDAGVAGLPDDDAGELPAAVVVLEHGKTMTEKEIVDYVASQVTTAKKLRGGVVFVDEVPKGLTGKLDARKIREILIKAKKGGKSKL
Structure (SMILES),Potency,"activity change, negative = inhibition"
CCOc1ccc2nc(NC(=O)c3ccccc3)sc2c1,2520 nM (active),–
Cc1ccc(C(=O)Nc2cccc(C(=O)O)c2)cc1S(=O)(=O)N1CCCC1,2250 nM (active),–
CCc1noc(C)c1C(=O)Nc1nc2ccc(OC)cc2s1,50.4 nM (active),–
Cc1ccc(C(=O)Nc2cccc(C(=O)O)c2)cc1,2000 nM (active),–
Cc1ccc(C(=O)O/N=C(\N)c2ccccn2)c(Cl)c1,25.2 nM (active),–
COc1ccc(C(=O)Nc2ccccc2C(=O)Nc2ccccc2C(=O)O)cc1,11300 nM (active),–
Cc1ccc(S(=O)(=O)N2CCN(C(=O)c3ccccc3-c3nc4ccccc4s3)CC2)c(C)c1,–,14.2%
O=C(O)c1cccc(NC(=O)c2cccc(NC(=O)C3CCCO3)c2)c1 (stereo not given),11300 nM (active),–
COc1ccc2nc(NC(=O)C3CCN(S(=O)(=O)c4cccnc4)CC3)sc2c1,–,37.8%
COc1ccc2nc(NC(=O)c3ccc([N+](=O)[O-])o3)sc2c1,3560 nM (active),–
Cc1ccc(C(=O)Nc2cccc(C(=O)O)c2)cc1S(=O)(=O)N1CCOCC1,11300 nM (active),–
Cc1ccc2nc(-c3ccc(NC(=O)CN4CCN(C(=O)c5ccco5)CC4)cc3)sc2c1,798 nM (active),–
COc1ccc(Br)cc1C(=O)Nc1ccc(C(=O)O)cc1,–,-10.9%
Nc1ccc(-c2nc3cc(N)ccc3s2)cc1,4000 nM (active),–
COc1ccc2nc(NC(=O)c3cnccn3)sc2c1,2000 nM (active),–
C/C(=N\NC(=O)c1ccccc1NC(=O)c1ccc(Cl)cc1)c1ccncc1,15.9 nM (active),–
Cc1ccc(C(=O)Nc2ccc(C(=O)O)cc2)cc1S(=O)(=O)NCc1ccccc1,–,-0.493%
COc1cc(OC)cc(C(=O)Nc2ccccc2-c2nc3ccccc3s2)c1,–,-29.1%

Structure (SMILES),Potency,"activity change, negative = inhibition"
CC(C)(C)NC(=O)c1ccccc1-c1nc2ccccc2s1,–,-6.17%
CN(C)S(=O)(=O)c1ccc(C(=O)Nc2ccccc2C(=O)O)cc1,–,-14.3%
O=C(Nc1cccc(-c2nc3ccccc3s2)c1)c1cc(-n2cnnc2)ccc1Cl,–,19.7%
O=C(O)c1cccc(NC(=O)c2ccc(Cl)c(S(=O)(=O)N3CCCCCC3)c2)c1,3180 nM (active),–
CC(=O)Nc1cccc(C(=O)Nc2ccccc2C(=O)O)c1,–,-23.5%
COc1ccc(C(=O)Nc2ccccc2C(=O)Nc2ccc(C(=O)O)cc2)cc1,14200 nM (active),–
COc1ccccc1C(=O)Nc1ccc(C(=O)Nc2ccccc2C(=O)O)cc1,–,14.6%
COc1ccc(C(=O)Nc2cccc(C(=O)O)c2)cc1S(=O)(=O)N1CCCC1,–,-21.3%
O=C(Nc1ccc(-c2nc3ccccc3s2)cc1)C1=COCCO1,400 nM (active),–
Cc1c(NS(C)(=O)=O)cccc1-c1nc2ccccc2s1,–,-34.5%
COc1ccc2nc(NC(=O)c3nc(S(=O)(=O)Cc4ccc(C)cc4)ncc3Cl)sc2c1,–,-19.4%
O=C(Nc1ccccc1-c1nc2ccccc2s1)c1cccnc1,–,-12.6%
Cc1ccc2nc(-c3ccc(N)cc3)sc2c1,895 nM (active),–
COc1cc(OC)cc(C(=O)Nc2ccc(-c3nc4ccccc4s3)c(C)c2)c1,113 nM (active),–
CC(C)c1ccc(-c2nc3ccccc3s2)cc1,22.5 nM (active),–
O=C(Cc1ccccc1)Nc1ccccc1C(=O)Nc1ccc(C(=O)O)cc1,–,-5.3%
Cc1ccc(C(=O)Nc2ccccc2C(=O)O)cc1S(=O)(=O)N1CCCCCC1,8950 nM (active),–
